High-throughput results (PubChem BioAssay)
An excerpt weighted towards active compounds, which were near 3.5% of everything screened.
KCNK3 inh – human KCNK3 channel inhibition, primary screen. CHO-KCNK3 thallium flux, FluxOR fluorescence; active compounds read low. 340,000 compounds, 0.84% hits. B-score at 10 µM. O14649;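 active = B-score under library mean minus 4 SD, starting fluorescence ratio at most library mean plus 5 SD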;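 note: more negative B-score means stronger inhibition of thallium flux through KCNK3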
TMEM16A act – mouse TMEM16A channel activation, primary screen; HEK293 TMEM16A/YFP-H148Q/I152L, iodide quench fluorescence; active compounds read low; B-score at 10 µM; 340,000 compounds, 0.3% hits;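 active = fluorescence-ratio B-score plate-corrected deviation score at least 3 library SD below zero, with starting fluorescence score within 5 deviations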;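 note: channel opened by trigger with iodide after compound preincubation; score built on the fluorescence ratio of max minus min over baseline; more negative score means more quench and so TMEM16A activation or potentiation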
Target sequence (Q8BHY3 whole entry, looked up): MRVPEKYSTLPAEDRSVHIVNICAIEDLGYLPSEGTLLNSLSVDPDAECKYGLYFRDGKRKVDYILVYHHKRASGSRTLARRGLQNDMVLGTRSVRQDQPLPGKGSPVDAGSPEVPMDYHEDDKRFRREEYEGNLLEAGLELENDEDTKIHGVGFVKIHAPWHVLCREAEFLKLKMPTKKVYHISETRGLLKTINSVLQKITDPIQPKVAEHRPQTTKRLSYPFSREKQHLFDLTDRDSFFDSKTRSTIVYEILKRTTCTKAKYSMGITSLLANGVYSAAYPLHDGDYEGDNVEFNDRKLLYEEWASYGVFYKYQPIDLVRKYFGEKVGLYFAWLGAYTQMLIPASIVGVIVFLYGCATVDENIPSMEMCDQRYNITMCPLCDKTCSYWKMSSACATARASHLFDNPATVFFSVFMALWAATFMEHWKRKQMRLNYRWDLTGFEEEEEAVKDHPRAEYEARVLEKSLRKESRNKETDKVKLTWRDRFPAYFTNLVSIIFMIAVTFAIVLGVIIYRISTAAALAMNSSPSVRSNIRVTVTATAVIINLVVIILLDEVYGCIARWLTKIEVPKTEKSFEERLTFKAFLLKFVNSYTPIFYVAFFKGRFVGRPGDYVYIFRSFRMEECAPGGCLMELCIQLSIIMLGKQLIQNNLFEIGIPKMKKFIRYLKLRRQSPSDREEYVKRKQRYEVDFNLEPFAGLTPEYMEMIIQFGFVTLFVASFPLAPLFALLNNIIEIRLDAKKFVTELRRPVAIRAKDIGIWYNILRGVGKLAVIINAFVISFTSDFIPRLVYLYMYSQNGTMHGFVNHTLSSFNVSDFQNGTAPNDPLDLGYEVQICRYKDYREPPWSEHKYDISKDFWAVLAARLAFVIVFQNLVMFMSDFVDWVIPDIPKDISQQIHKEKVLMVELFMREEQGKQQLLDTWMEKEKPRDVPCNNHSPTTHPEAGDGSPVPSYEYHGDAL
Kir21 block – blocks the mouse Kir2.1 inward-rectifier potassium channel. HEK293-Kir2.1, FluxOR thallium flux fluorescence; active compounds read low. AID 1672. 310,000 compounds, 0.85% hits. B-score at 10 µM;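 active = fluorescence ratio B-score at or below minus 3 SD of library scores, with starting-brightness B-score within 2 SD, cut at about -4.2 in these data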;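 note: channel flux triggered by added potassium and thallium sulfate stimulus; B-score of peak minus minimum fluorescence over baseline after thallium stimulus; more negative B-score means stronger Kir2.1 block with less thallium influx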
KCNK9 inh – human KCNK9 channel inhibition; Q9NPC2; AID 488922; 310,000 compounds, 1.2% hits; B-score at 10 µM; HEK293 KCNK9, FluxOR thallium flux fluorescence; active compounds read low;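 active = ratio B-score over 3 SD below the library mean, with starting fluorescence within 5 SD of its mean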;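 note: negative B-score means less thallium flux so channel inhibition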
ANO1 block – blocks the mouse calcium-activated chloride channel TMEM16A. HEK293 TMEM16A/YFP iodide influx fluorescence, ionomycin. normalized B-score (activity score, 25-100; higher = stronger inhibition) at 10 µM. 310,000 compounds, 1.2% hits. AID 588511;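 active = ratio plate-corrected score three or more library SD toward inhibition, starting fluorescence score within five deviations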;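 note: score derived from kinetic fluorescence span divided by baseline fluorescence per well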
KCNK3 confirm – human KCNK3 channel inhibition, confirmation assay; 2,400 compounds, 99% hits; CHO-KCNK3 thallium flux, FluxOR fluorescence; 0% buffer, 100% carvedilol maximal block; shares compounds with KCNK3 inh; ratio percent of control, % at 10 µM;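 active = ratio percent of control, averaged over triplicates, above buffer control mean plus 5 SD, cut at about 64% in these data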;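 note: ratio is the fluorescence rise from min to max over baseline after thallium stimulus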
KCNK3 uninduced – activity in cells without induced KCNK3 expression; shares compounds with KCNK3 inh; non-induced KCNK3 parental cells, FluxOR thallium flux; active compounds read low; thallium flux ratio (lower = more inhibition) at 10 µM; 2,400 compounds, 40% hits; AID 651747;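 active = thallium flux ratio, averaged over three wells, more than 5 SD below the buffer control mean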;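 note: host cells are CHO cells without KCNK3 induction; ratio is peak minus trough fluorescence over baseline then normalized to buffer controls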
Numbers without * were called inactive; i = inactive; nt = no result given.

SMILES	KCNK3 inh	TMEM16A act	Kir21 block	KCNK9 inh	ANO1 block	KCNK3 confirm	KCNK3 uninduced
Cc1c(C(=O)N(C)Cc2ccccc2)oc2c(Cl)cccc12	-11*	i	-2.7	i	i	110*	i
CC1CCC(NC(=O)c2nn(C)c3c2CSc2ccccc2-3)CC1 (stereo not drawn)	i	i	0.16	i	i	nt	nt
Cc1ccc(C)c(C(=O)COC(=O)c2c(-c3ccccc3)noc2C)c1	-14*	i	nt	nt	nt	136*	i
CO[C@@]12[C@@H]3N[C@@H]3CN1C1=C(C(=O)C(N)=C(C)C1=O)[C@@H]2COC(N)=O	i	i	nt	nt	nt	nt	nt
COc1ccc(OC)c(-c2csc(NC(=O)Cc3ccccc3F)n2)c1	i	i	-1.5	-6.7*	i	98*	i
Cc1nc2c(-c3ccccc3)c(C)nn2c(C)c1CCC(=O)O	i	i	-0.25	i	i	nt	nt
Cn1cc([C@@H]2C[C@H]3CN(Cc4cccc(Cl)c4)C(=O)[C@]34CCCN24)c(-c2ccccc2)n1	-9.7*	i	-1.9	-7.3*	i	100*	i
COc1cccc(OCc2nc(-c3cccc([N+](=O)[O-])c3)no2)c1	-10*	i	0.74	i	i	99*	i
COc1ccc(C2C(C(=O)c3ccco3)=C(O)C(=O)N2Cc2cccnc2)cc1OC (stereo not drawn)	-9.3*	i	0.85	i	i	64*	i
Cc1ccc(/C=N\NC(=O)c2ccc(Cn3cc(Br)c([N+](=O)[O-])n3)o2)o1	i	i	0.1	i	i	nt	nt
C=CCn1c(NC(C)c2cc(Cl)ccc2O)nc2ccccc21 (stereo not drawn)	-12*	i	-1.3	-6.6*	i	122*	0.14*
O=C(c1ccc(-c2ccccc2)cc1)C1CCCN(Cc2ccncc2)C1 (stereo not drawn)	-10*	i	0.02	i	100*	129*	i
Cc1ccc(OCC(=O)NNC(=O)c2ccccc2OCc2c(C)noc2C)cc1	-8.7*	i	0.02	i	i	94*	i
COc1ccc(-c2ccc(NCCN3CCOCC3)nn2)cc1OC	i	i	0.77	i	i	nt	nt
CC12CCC(C(=O)CC1=O)C2(C)C (stereo not drawn)	i	i	nt	nt	nt	nt	nt
COCc1cc(C)nc(SCc2ccc(Cl)cc2)c1C#N	-11*	nt	0.43	i	i	96*	0.15*
O=C(COc1ccccc1)Nc1cccc(-c2nc3cc4ccccc4cc3[nH]2)c1	-11*	i	0.3	i	i	116*	i
OC(CNCc1ccccc1)COc1ccccc1 (stereo not drawn)	i	i	0.09	i	i	nt	nt
Cc1cccc(N2CCCC2=Nc2ccc(Br)cc2C#N)c1	i	i	-0.72	i	i	nt	nt
C=CCOC(=O)N1CCN(c2cccc(C(F)(F)F)c2)CC1	i	i	-0.44	i	i	nt	nt
N#C/C(=C\c1ccccc1[N+](=O)[O-])C(=O)NC1CCCCC1	i	i	0.03	i	i	nt	nt
O=c1c(-c2ccccc2)c(-c2ccccc2)oc2cc(O)cc(O)c12	-9*	i	-0.81	i	i	112*	i
Cc1nn(C)cc1[C@@H]1C[C@H]2CN(Cc3cccc(Cl)c3)C(=O)[C@]23CCCN13	i	i	0.81	i	i	nt	nt
O=C1c2ccccc2S(=O)(=O)c2cc(C(=O)N3CCC(N4CCCC4)CC3)ccc21	i	i	-0.89	i	i	nt	nt
COC(=O)c1cc(Cl)c(NC(=O)c2cc3ccccc3o2)cc1OC	i	i	0.01	i	i	nt	nt
SMILES	KCNK3 inh	TMEM16A act	Kir21 block	KCNK9 inh	ANO1 block	KCNK3 confirm	KCNK3 uninduced
CCCc1cc(NCCCn2ccnc2)n2nc(C)c(-c3ccccc3)c2n1	-8.8*	i	-5.8	i	i	109*	0.15*
Cc1onc(-c2ccccc2)c1C(=O)OCCOc1cccc(Cl)c1	-14*	i	0.13	i	i	90*	i
Cc1cc(NCc2ccccc2)nc(-c2ccccc2O)n1	-11*	i	0.77	i	i	133*	0.13*
COc1cc(C(=S)N2CCOCC2)ccc1OC(=O)c1ccccc1C	-8.8*	i	1.2	i	i	90*	i
NC(=O)/C=C\c1cn(-c2ccccc2)nc1-c1ccc2c(c1)OCCO2	i	i	0.8	i	i	nt	nt
CCOC(=O)Cc1nn(Cc2ccccc2)c(=O)c2ccccc12	-9.9*	i	-1.8	i	i	109*	0.15*
CCOc1ccccc1NC(=O)C(OC(=O)c1ccc(NC(=O)CC#N)cc1)c1ccccc1 (stereo not drawn)	-10*	i	1.9	i	i	125*	0.13*
O=C(CSc1nc2ccccc2c(=O)n1-c1ccccc1)N1CCc2ccccc21	i	i	-0.37	i	i	nt	nt
COC(=O)C1CN(C(=O)C(C)Oc2ccccc2Cl)c2ccccc2O1 (stereo not drawn)	i	i	-1	i	i	nt	nt
CCN(CC)S(=O)(=O)c1ccc(NC(=O)c2cccs2)cc1	-10*	i	-0.14	i	i	83*	i
COc1ccc(-c2c(NC(=O)c3ccco3)oc3ccccc3c2=O)cc1OC	i	i	-0.27	i	i	nt	nt
COCc1cc(C)nc(SCc2ccc(Br)cc2)c1C#N	-11*	i	0.14	i	i	106*	i
CC1Cc2ccccc2N1Cc1cccc([N+](=O)[O-])c1 (stereo not drawn)	-13*	i	0.16	i	i	109*	i
Cc1ccc(C)n1-c1ccc(-c2ccnc(N)n2)cc1	i	i	nt	nt	nt	nt	nt
CCOc1ccc(C(=O)COC(=O)c2c(-c3ccccc3)noc2C)cc1	i	i	-1.1	i	i	nt	nt
CC1CCC(C(C)C)C(OC(=O)CSc2n[nH]c(=O)[nH]c2=O)C1 (stereo not drawn)	i	i	1.2	i	i	nt	nt
CN1CCN(S(=O)(=O)c2ccc(NC(=O)Nc3cccc(Cl)c3)cc2)CC1	i	i	0.76	i	i	nt	nt
COc1cccc(CN(C)Cc2cc(=O)oc3c(C)c(C)ccc23)c1	-11*	i	1.3	i	i	125*	0.14*
CCc1c(-c2ccccc2)nc2nc(C)c(C)nn12	-8.9*	i	0.01	i	i	104*	0.14*
